According to PubChem BioAssay (NCI):
This is part of a sample that, as a whole, favours compounds with a hit. Of some 83,000 tested, about 20% had one in any assay.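 Compound tested at a single concentration for 48 hours in 96-well plates; a percent growth value below 10 was scored as active.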 Unmarked numbers belong to inactive results. The source made the active and inactive calls.

Columns and labels:
Assay in all cases: NCI-60 one-dose screen, 48 h (100 = growth as untreated, 0 = no growth, -100 = all killed)
Details in all cases: 10 µM unless noted
[1] = system: NCI-H23 lung
[2] = system: NCI-H226 lung
[3] = system: NCI-H322M lung
[4] = system: HOP-62 NSCLC
[5] = system: NCI-H460 lung
[6] = system: NCI-H522 lung
[7] = system: A549/ATCC NSCLC
[8] = system: 786-0 renal
[9] = system: COLO 205 colon
[10] = system: DU-145 prostate
[11] = system: K-562 leukemia
[12] = system: MALME-3M melanoma
[13] = system: MDA-MB-231 breast
[14] = system: RXF 393 renal
[15] = system: SF-268 CNS
[16] = system: SF-295 CNS
[17] = system: SF-539 CNS
[18] = system: UACC-257 melanoma
[19] = system: M14 melanoma
[20] = system: HOP-92 NSCLC

Compound	growth [1]	growth [2] [%]	growth [3]	growth [4]	growth [5]	growth [6]	growth [7]	growth [8]	growth [9]	growth [10]	growth [11]	growth [12]	growth [13]	growth [14]	growth [15] [%]	growth [16]	growth [17]	growth [18]	growth [19]	growth [20]
CCN(CC)c1nc(SCc2ccccc2Cl)ncc1C	103%	81.8	121%	93.1%	106%	99%	95%	106%	112%	109%	97.7%	115%	80.3%	99.6%	113	97.3%	129%	106%	114%	
O=C(c1ccc(-c2ccccc2)cc1)c1ccc([N+](=O)[O-])cc1	103%	98.5	115%	111%	109%			99.9%	111%	121%	69.8%	163%	90.8%	109%	102	83.6%	107%	121%	94.5%	90.6%
CCN(CC)C(=S)SC(SC(=S)N(CC)CC)C(=O)c1nnn(-c2ccc([N+](=O)[O-])cc2)c1C	98.4%	104	98.5%	97.3%	73.9%	79.5%	95.9%	94.2%	95.2%	104%	81%	94.3%	95.1%	114%	92.9	100%	98.3%	101%	96.9%	
COC(=O)c1cc(-c2ccc(OC)cc2)[nH]c1N/N=C/c1c(Cl)cccc1Cl	46.1%	38.1	36.1%	-42.5% (active)	-9.38% (active)	10.5%		-14% (active)	-23.9% (active)	-26.2% (active)	0.823% (active)	24.7%	7.56% (active)	-44.2% (active)	13.8	-28.2% (active)	-38.8% (active)	14.2%	-59.3% (active)	
Cn1c(-c2ccc(Br)cc2)c(O)c(=O)c2c(F)cccc21	48.4%	62.9	53.5%	34%	20.5%	54%	45.9%	42.7%	7.68% (active)	54.4%	100%	55.2%	54.5%	66.1%	47	48.4%	57.4%	71.4%	50.6%	
CC(C)N1CN2C(=S)NC3C2N(C1)C(=S)N3C (stereo not given)	102%	100	104%	103%	105%	90.2%	90.8%	99.3%	120%	104%	102%	105%	110%	105%	96	98%	109%	95%	105%	
C=C1C(=O)O[C@H]2[C@H]1CC/C(COC(=O)N[C@H]1C[C@H](O[C@H]3C[C@](O)(C(=O)CO)Cc4c(O)c5c(c(O)c43)C(=O)c3c(OC)cccc3C5=O)O[C@@H](C)[C@H]1O)=C\CC[C@@]1(C)O[C@@H]21	91.1%	58.2	98.7%	78.7%	63.4%		77.2%	43.1%	36.2%	69%	7.56% (active)	-28.6% (active)	11%	19.2%	64.2	102%	20.8%	61.4%	82.6%	-5.4% (active)
Cn1c(=O)c2c(nc(NC3=NS(=O)(=O)c4ccccc43)n2CC(=O)N2CCc3ccccc32)n(C)c1=O	87.2%	98.8	100%	94.4%		97.5%	99.3%	97.3%	101%	106%	114%	103%	94.3%	92.7%	97.5	105%	98.1%	94.9%	89.1%	109%
Cc1ccccc1Cn1cnc2ccc(-c3cc(NC(=O)c4ccc(NC5CCN(C)CC5)cc4)n[nH]3)cc21	75%	68	83.5%	72.3%			84.5%	85%	70.8%	90.8%	15.8%	31.6%	61.3%	4.62% (active)	69.2	89.9%	27.4%	81%	82.9%	92.4%
CC1=C(Nc2ccc(N3CCN(C)CC3)cc2)C(=O)c2cncnc2C1=O	72.6%	99	101%	107%		84.9%	92.6%	107%	124%	81%	9.68% (active)	131%	-10.1% (active)	118%	102	103%	94.5%	65.6%	105%	-28.6% (active)
CCN(CC)CCOc1ccc(-c2c(-c3ccccc3)c(=O)oc3ccccc23)cc1	94.8%	82.7	110%	95.5%		71.6%	92%	85%	81.2%	121%	92.1%	87.2%	88.7%	71.9%	87.4	104%	92.6%	86.3%	88.2%	84.3%
N#Cc1c(NC(=O)c2ccccc2)sc2c1CCC(=O)C2	5.05% (active)	14.7	71.9%	40.7%		-12.7% (active)		25.9%	-46.4% (active)	40.7%	4.06% (active)	-12.9% (active)	-11.3% (active)	-1.37% (active)	16	21.7%	-28.4% (active)	2.08% (active)	14%	-22.9% (active)
CN(C)CCCn1c2c(c3ncccc3c1=O)C(=O)c1ccccc1-2	54.8%	54.1	44.1%	51.9%		34.4%	42%	52.2%	20.4%	39.3%	24.7%	61.9%	63.6%	57.3%	42.3	50.7%	21%	72.8%	48.6%	
N=C(N)c1ccc(-c2ccc(-c3ccc(Cl)cc3)s2)nc1	62.8%	84.5	-30.3% (active)	36%		-52.5% (active)	-30.8% (active)	71.3%	-71.8% (active)	-94.8% (active)	-45.1% (active)	87.3%	-47% (active)	60.1%	57.6	27.1%	-55.2% (active)	82.3%	17.9%	
CCn1c(=S)[nH]c2c(=O)n(C)c(=O)n(C)c21	105%	105	95%	109%		90.3%	96.3%	97.1%	116%	111%	105%	99.6%	115%	106%	114	104%	95.3%	92%	95.5%	89.8%
O=C(Nc1cccnc1Nc1ccc(F)cc1)c1cn(Cc2cccc(Oc3ccccc3)c2)nn1	74%	76.6	78.9%	84.7%			61%	79.2%	91.6%	84.5%	18.8%	60.9%	61.1%	74.2%	54.8	67.7%	63.7%	87.4%	37.1%	84.8%
COc1ccc(-c2nc(SCC(C)C)nc(N/N=C\c3ccc(F)cc3)c2C#N)cc1	97.4%	81.4	67.7%	109%	25.7%		69.9%	83%	94.8%	94.3%	94%	81%	93.1%	111%	86.6	75.8%	91.6%	102%	92.7%	
